We go through nine molecules from PubChem BioAssay (NCI).

The panel holds about 83,000 compounds, 20% with a hit somewhere; the sample as a whole holds those more often.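 96-well plates, one dose, 48 hours. Percent growth reported; active if below 10.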 Values without a mark were called inactive. Activity calls are given as the source filed them.

Some test systems named below: DU-145 prostate; K-562 leukemia; MALME-3M melanoma; MDA-MB-231 breast; RXF 393 renal; SF-268 CNS; SF-295 CNS; SF-539 CNS; UACC-257 melanoma; M14 melanoma; HCT-15 colon; HT29 colon; SNB-75 CNS; SNB-19 CNS; PC-3 prostate; SK-MEL-5 melanoma; UACC-62 melanoma; LOX IMVI melanoma; SK-MEL-28 melanoma; U251 CNS.
Assay in all cases: NCI-60 one-dose screen, 48 h (100 = growth as untreated, 0 = no growth, -100 = all killed)
What all share (conditions): 10 µM unless noted

As for `COc1cc(-c2nc3sccn3c2-c2ccnc(NCCNS(=O)(=O)c3ccccc3)n2)ccc1F`, the growth is 61.4% in the assay on DU-145 prostate; 28.3% in the assay on K-562 leukemia; 49.2% in the assay with MALME-3M melanoma; 48.8% in the assay with MDA-MB-231 breast; 21.5% in the assay with RXF 393 renal; 48.6% in the assay on SF-268 CNS. The growth in the assay with SF-295 CNS is 66.4%; with SF-539 CNS, 83.8%; with UACC-257 melanoma, 62.4%; with M14 melanoma, 38.6%; in the assay with HCT-15 colon, 52.1%; with HT29 colon it was 24.6%. The growth was 59.4% with SNB-75 CNS; 67.6% in the assay with SNB-19 CNS; 30.9% with PC-3 prostate; 19% in the assay on SK-MEL-5 melanoma; 25.8% with UACC-62 melanoma; 41.4% in the assay with LOX IMVI melanoma. In the assay with SK-MEL-28 melanoma, the growth was 63.7%.

For the molecule `COC(=O)c1cc(N=C2NC(=O)/C(=C/C=C/c3ccccc3)S2)ccc1O`, the growth was 16.8% in the assay with DU-145 prostate; 14.4% in the assay on K-562 leukemia; 65.3% in the assay with MALME-3M melanoma; 54.7% with MDA-MB-231 breast; -12.8% (active) in the assay on RXF 393 renal; 61.7% in the assay with SF-268 CNS. Moreover, the growth in the assay with SF-295 CNS was 20.3%; in the assay with SF-539 CNS, 12.4%; with UACC-257 melanoma, 70.9%; in the assay with M14 melanoma, 11.3%; in the assay with HCT-15 colon, 25.8%; in the assay with HT29 colon it was 10.7%. For the same molecule, the growth with SNB-75 CNS was 12.9%; with SNB-19 CNS, 30.4%; with PC-3 prostate, 30%; in the assay with SK-MEL-5 melanoma it was 30.1%; with UACC-62 melanoma it was 33.6%; in the assay on LOX IMVI melanoma it was 40.1%. Moreover, in the assay with SK-MEL-28 melanoma, the growth was 65.4%.

As for `COc1ccc(C(O)c2cc3c(N)c(C(=O)Nc4cccc(Br)c4)sc3nc2C)cc1` (stereo not given), the growth with DU-145 prostate was 3.17% (active); in the assay with K-562 leukemia it was 9.61% (active); in the assay on MALME-3M melanoma, 31.8%; with MDA-MB-231 breast it was 2.61% (active); with RXF 393 renal, 28.2%; in the assay with SF-268 CNS it was 6.77% (active). Also, the growth in the assay with SF-295 CNS was 8.77% (active); in the assay on SF-539 CNS, -19.9% (active); in the assay with UACC-257 melanoma, 45.7%; in the assay with M14 melanoma, 11.5%; with HCT-15 colon, 7.7% (active); with HT29 colon, 8.32% (active). Also, the growth is 24.4% with SNB-75 CNS; 24.6% with SNB-19 CNS; 15.6% in the assay on PC-3 prostate; -72.9% (active) in the assay with SK-MEL-5 melanoma; 13.5% in the assay on UACC-62 melanoma; 15.5% in the assay with LOX IMVI melanoma. Further, in the assay with SK-MEL-28 melanoma, the growth is 50.7%.

Regarding `Cc1ccc(/C=C2\COc3ccc(O)cc3C2=O)cc1`, the growth with DU-145 prostate was 103%; in the assay on K-562 leukemia, 17.9%; with MALME-3M melanoma, 90.3%; in the assay on MDA-MB-231 breast, 90.7%; with RXF 393 renal, 96.3%; with SF-268 CNS, 86.3%. The growth is 105% in the assay on SF-295 CNS; 98.7% in the assay on SF-539 CNS; 103% with UACC-257 melanoma; 93.1% with M14 melanoma; 70.8% in the assay with HCT-15 colon; 57.7% with HT29 colon. In addition, the growth in the assay on SNB-75 CNS is 84.6%; in the assay with SNB-19 CNS, 87.5%; in the assay on U251 CNS, 69.9%; in the assay on SK-MEL-5 melanoma, 97.7%; in the assay with LOX IMVI melanoma, 57%; in the assay with SK-MEL-28 melanoma, 103%.

For the molecule `O=C1/C(=C/c2cccc(F)c2)CN(C(=O)C(Cl)Cl)C/C1=C\c1cccc(F)c1`, the growth in the assay with DU-145 prostate was -81.5% (active); with K-562 leukemia it was -9.05% (active); with MALME-3M melanoma, -36.2% (active); in the assay on MDA-MB-231 breast, -63.7% (active); in the assay on RXF 393 renal it was -89.6% (active); in the assay on SF-268 CNS, -29.6% (active). The growth in the assay on SF-295 CNS is -71.2% (active); with SF-539 CNS it was -98.6% (active); in the assay on UACC-257 melanoma, -42.4% (active); in the assay on M14 melanoma, -69.7% (active); with HCT-15 colon, -64.7% (active); in the assay on HT29 colon, 1.62% (active). Further, the growth was -52.2% (active) in the assay on SNB-75 CNS; -88.2% (active) with SNB-19 CNS; -77.8% (active) in the assay with PC-3 prostate; -82.2% (active) with SK-MEL-5 melanoma; -83.5% (active) in the assay on UACC-62 melanoma; -92.1% (active) in the assay on LOX IMVI melanoma. In addition, the growth with SK-MEL-28 melanoma was -80.3% (active).

Turning to `CCN(CC)CC(O)COc1c(Br)c(Br)c(Br)c2c1OC(C)(C)C2` (stereo not given), the growth in the assay with DU-145 prostate is 117%; in the assay with K-562 leukemia, 23.9%; in the assay on MALME-3M melanoma, -30.1% (active); in the assay on MDA-MB-231 breast it was 44.7%; in the assay with RXF 393 renal, 99.4%; in the assay on SF-268 CNS, 83%. Also, the growth was 1.69% (active) in the assay on SF-295 CNS; 108% in the assay with SF-539 CNS; 140% in the assay with UACC-257 melanoma; 41.3% in the assay with M14 melanoma; 97.3% in the assay with HCT-15 colon; 18.9% with HT29 colon. In addition, the growth with SNB-75 CNS was 91.3%; in the assay with SNB-19 CNS, 73.4%; in the assay on PC-3 prostate, 78.1%; with SK-MEL-5 melanoma it was -78.9% (active); with UACC-62 melanoma, -43.7% (active); with LOX IMVI melanoma, 52.9%. In the assay on SK-MEL-28 melanoma, the growth was 64%.

In the case of `CN(c1cc2ncc(=O)[nH]c2cc1NC(N)=NCc1ccc(Cl)cc1)C1CCCCC1`, the growth in the assay with DU-145 prostate is 71.7%; in the assay on K-562 leukemia, 2.83% (active); in the assay on MALME-3M melanoma it was 29.9%; with MDA-MB-231 breast, 19.9%; in the assay with RXF 393 renal it was 37.1%; with SF-268 CNS it was 67.9%. The growth was 95.8% in the assay on SF-295 CNS; 66.4% with SF-539 CNS; 106% in the assay with UACC-257 melanoma; 40.1% with M14 melanoma; 99.9% with HCT-15 colon; 22.7% in the assay with HT29 colon. The growth in the assay on SNB-75 CNS was 58.2%; with SNB-19 CNS, 63.5%; with PC-3 prostate, 64.3%; with SK-MEL-5 melanoma, 71.5%; in the assay with UACC-62 melanoma it was 72.3%; in the assay with LOX IMVI melanoma, -45.6% (active). Further, the growth with SK-MEL-28 melanoma is 52.8%.

For the molecule `Cc1[nH]c(=O)[nH]c(=O)c1Br`, the growth with DU-145 prostate was 125%; in the assay with K-562 leukemia it was 98.3%; in the assay on MALME-3M melanoma, 119%; with MDA-MB-231 breast, 99.3%; in the assay on RXF 393 renal, 115%; with SF-268 CNS it was 95.2%. Moreover, the growth was 98.4% in the assay on SF-295 CNS; 114% with SF-539 CNS; 88.1% in the assay with UACC-257 melanoma; 107% in the assay with M14 melanoma; 106% in the assay on HCT-15 colon; 131% in the assay on HT29 colon. For the same molecule, the growth was 91.6% with SNB-75 CNS; 98% with SNB-19 CNS; 97.9% with PC-3 prostate; 112% in the assay with SK-MEL-5 melanoma; 97.3% with UACC-62 melanoma; 104% with LOX IMVI melanoma. For the same molecule, the growth in the assay with SK-MEL-28 melanoma was 114%.

Turning to `NC(=O)c1c(NC(=O)c2ccc3ccccc3c2)sc2c1CCC(=O)C2`, the growth in the assay on DU-145 prostate was 94.4%; with K-562 leukemia, 14.6%; with MALME-3M melanoma, 91.1%; in the assay on MDA-MB-231 breast, 67.5%; in the assay with RXF 393 renal, 60.7%; in the assay with SF-268 CNS, 31.4%. Besides, the growth in the assay with SF-295 CNS is 93.4%; in the assay with SF-539 CNS it was 25.4%; with UACC-257 melanoma it was 91.6%; in the assay with M14 melanoma it was 37.4%; with HCT-15 colon, 42.1%; with HT29 colon, 55.2%. Moreover, the growth was 40.3% in the assay with SNB-75 CNS; 46.3% with SNB-19 CNS; 16.6% in the assay with PC-3 prostate; 99.7% with SK-MEL-5 melanoma; 42% in the assay with UACC-62 melanoma; 37.5% in the assay on LOX IMVI melanoma. The growth in the assay with SK-MEL-28 melanoma was 97.1%.
